The source of these data is PubChem BioAssay AID1080 (Emory University Molecular Libraries Screening Center, 2008).

The structures appear in SMILES notation. About 640 (49%) of roughly 1,300 compounds were called active.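 How the source made its calls: active means cAMP induction above 50% in the main assay while under 30% in all four parallel counter assays; inactive means the rest.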 So high a share suggests a set chosen from earlier hits. Not all results are given here.

The nature of experiment [1]: cAMP induction in EP2, EP4, beta2-AR and parental cells, confirmation, counter-screen for EP2 modulator project, cell-based, five parallel assays, C6 glioma, HEK293 (AID 1080). The note with it: cAMP HTRF induction. On the technique in general: Counterscreens check selectivity or assay interference.
In experiment [2] the target is Prostaglandin E2 receptor EP2 subtype (Homo sapiens) (UniProt P43116). The experiment is described as above. The note with it: cAMP HTRF induction, stronger effect = higher value, screened at 20 µM (by protocol), percent of 1 uM PGE2 response, plus low (about EC15) PGE2 agonist.
Where [3] appears, read: measured here: EP4 receptor counter-screen, percent of 1 uM PGE2 response, plus low (about EC15) PGE2 agonist.
The mark [4] stands for this setting: measured here: beta2 adrenergic HEK293 counter-screen.
Setting [5] is: measured here: cAMP conditions counter-screen.
Setting [6] is: measured here: parent C6 cells counter-screen.

Take `CCOCC(=O)Nc1sc2c(c1C(=O)OCC)CCCC2`: the cAMP induction was -16% in experiment [1] (setting [3]); 3.07% in experiment [1] (setting [4]); 3.98% in experiment [1] (setting [5]); 1.75% in experiment [1] (setting [6]); 40.6% (inactive) in experiment [2].
With `COC(=O)C1=C(C)N(C)C(C)=C(C(=O)OC)C1c1cccc(Br)c1`, the cAMP induction in experiment [1] (setting [3]) is -5.89%; in experiment [1] (setting [4]) it was 5.82%; in experiment [1] (setting [5]), -5.28%; in experiment [1] (setting [6]), 1.49%; in experiment [2], 46% (inactive).
The like results for `FC(F)(F)c1cccc(-c2cc3ccccc3nc2N2CCCC2)c1` were, in that order, 17.7%, -13%, -2.73%, -3.28% and 52.7% (active).
Turning to `Cc1nn2c(c1-c1ccccc1)N=C(c1ccco1)CC2c1ccccc1` (stereo not given), the cAMP induction in experiment [1] (setting [3]) is -13.9%; in experiment [1] (setting [4]), -0.13%; in experiment [1] (setting [5]) it was 0.137%; in experiment [1] (setting [6]), 4.52%; in experiment [2], 36.7% (inactive).
For `CC(C)(C)c1nc2ccccc2c(=O)n1N1C(=O)c2ccccc2C1=O` the same measures were -2.16%, 4.41%, 5.06%, 3.57% and 36.9% (inactive).
For the molecule `CCOC(=O)c1c(N)nn(C(=O)c2ccccc2)c1-c1ccccc1`, the cAMP induction was -2.57% in experiment [1] (setting [3]); -8.03% in experiment [1] (setting [4]); 0.963% in experiment [1] (setting [5]); -2.53% in experiment [1] (setting [6]); 53.3% (active) in experiment [2].
Turning to `COC(=O)CSc1nc2c(c(C3CC=CCC3)c1C#N)CCC2` (stereo not given), the cAMP induction was 1.11% in experiment [1] (setting [3]); 7.56% in experiment [1] (setting [4]); 3.4% in experiment [1] (setting [5]); 4.46% in experiment [1] (setting [6]); 69.8% (active) in experiment [2].
The like results for `O=C(COC(=O)c1ccccc1)Nc1ccccc1Sc1ccccc1` were, in that order, 5.14%, -16.3%, -4.67%, -4.62% and 66.8% (active).
On to `CC(C)NC(=S)NN=C1CCCCCCCCCCC1`, for which the cAMP induction in experiment [1] (setting [3]) was 1.01%; in experiment [1] (setting [4]), 7.6%; in experiment [1] (setting [5]), 2.87%; in experiment [1] (setting [6]) it was -7.59%; in experiment [2] it was 54.8% (active).
Take `Oc1ccc(/C=N/N(Cc2ccccc2)c2ccccc2)cc1`: the cAMP induction in experiment [1] (setting [3]) is -13.7%; in experiment [1] (setting [4]) it was -14.9%; in experiment [1] (setting [5]), -0.103%; in experiment [1] (setting [6]) it was 2.51%; in experiment [2], 55.2% (active).
For `CCOC(=O)C1=C(CN2CCc3ccccc32)NC(=O)NC1c1ccc(Cl)cc1` (stereo not given) the same measures were -13%, -5.75%, -12.2%, -1.26% and 42.4% (inactive).
Consider `O=C(Nc1ccccc1N1CCCCC1)c1ccc2nccnc2c1`, for which the cAMP induction in experiment [1] (setting [3]) is -20.6%; in experiment [1] (setting [4]) it was -12.3%; in experiment [1] (setting [5]), -1.35%; in experiment [1] (setting [6]), -3.85%; in experiment [2], 56.9% (active).
For the molecule `Cc1cccc(Cn2c(N3CCN(c4ccccc4)CC3)nc3c2c(=O)n(C)c(=O)n3C)c1`, the cAMP induction in experiment [1] (setting [3]) was -5.29%; in experiment [1] (setting [4]) it was -6.91%; in experiment [1] (setting [5]) it was 5.21%; in experiment [1] (setting [6]), 1.06%; in experiment [2], 54.8% (active).
For the molecule `CCOC(=O)c1c(C2CC2)csc1NC(=O)CSCc1c(C)noc1C`, the cAMP induction in experiment [1] (setting [3]) was -15.3%; in experiment [1] (setting [4]), -5.42%; in experiment [1] (setting [5]), -2.02%; in experiment [1] (setting [6]) it was 2.56%; in experiment [2], 48.8% (inactive).
Consider `CSc1ncnc2sc(C)c(C)c12`, for which the cAMP induction in experiment [1] (setting [3]) is 5.89%; in experiment [1] (setting [4]), 2.78%; in experiment [1] (setting [5]), 5.03%; in experiment [1] (setting [6]), 0.0167%; in experiment [2] it was 42.1% (inactive).
`Cc1nc2ccccc2c(-c2ccccc2)c1C(=O)c1ccccc1`: the cAMP induction is 2.31% in experiment [1] (setting [3]); 4.97% in experiment [1] (setting [4]); -6.03% in experiment [1] (setting [5]); -0.11% in experiment [1] (setting [6]); 88.9% (active) in experiment [2].
The like results for `Cc1cc(C#N)c(SCC(N)=O)nc1-c1ccc(F)cc1` were, in that order, 9.53%, 7.22%, 2.14%, -4.05% and 50.9% (active).
For the molecule `COC(=O)c1sc2[nH]c(=S)n(N)c(=O)c2c1C`, the cAMP induction in experiment [1] (setting [3]) was 68.1%; in experiment [1] (setting [4]), 67.4%; in experiment [1] (setting [5]) it was 67.6%; in experiment [1] (setting [6]) it was 66.3%; in experiment [2] it was 70.6% (inactive).
Take `CC1(C)Cc2nc3sc4c(SCC(=O)NC(c5ccccc5)c5ccccc5)ncnc4c3cc2CO1`: the cAMP induction in experiment [1] (setting [3]) is 71.8%; in experiment [1] (setting [4]), 71.7%; in experiment [1] (setting [5]) it was 70.8%; in experiment [1] (setting [6]) it was 70%; in experiment [2], 68.6% (inactive).
On to `O=c1c2ccccc2c(-c2ccccc2)nn1Cc1ccccc1`, for which the cAMP induction is 1.05% in experiment [1] (setting [3]); 4.51% in experiment [1] (setting [4]); -1.54% in experiment [1] (setting [5]); -0.867% in experiment [1] (setting [6]); 78% (active) in experiment [2].
As for `CCN1CCN(c2c(Cl)cccc2NC(=O)c2ccc(Br)o2)CC1`, the cAMP induction in experiment [1] (setting [3]) is 9.56%; in experiment [1] (setting [4]), -6.35%; in experiment [1] (setting [5]) it was 8.3%; in experiment [1] (setting [6]) it was 10.5%; in experiment [2], 45.8% (inactive).
Consider `COc1c2c(cc3occ(-c4ccc5c(c4)OCO5)c(=O)c13)OC(C)(C)C=C2`, for which the cAMP induction in experiment [1] (setting [3]) was -0.877%; in experiment [1] (setting [4]), -13.4%; in experiment [1] (setting [5]), 2.3%; in experiment [1] (setting [6]), 4.12%; in experiment [2], 46.1% (inactive).
With `Cc1cccc2cc(CN(Cc3cccs3)C(c3nnnn3C3CCCC3)C(C)C)c(=O)[nH]c12` (stereo not given), the cAMP induction in experiment [1] (setting [3]) is -2.3%; in experiment [1] (setting [4]), -6.33%; in experiment [1] (setting [5]) it was 1.55%; in experiment [1] (setting [6]), 3.32%; in experiment [2], 59.5% (active).
As for `O=c1c2ccccc2nc2n1C1(CCCCC1)Cc1ccccc1-2`, the cAMP induction in experiment [1] (setting [3]) was -3.33%; in experiment [1] (setting [4]), -1.27%; in experiment [1] (setting [5]), 0.00333%; in experiment [1] (setting [6]) it was -4.35%; in experiment [2] it was 55.1% (active).
`CN(C)Cc1ccc(F)cc1Sc1cc(Cl)ccc1Cl`: the cAMP induction in experiment [1] (setting [3]) was -1.47%; in experiment [1] (setting [4]), -10.1%; in experiment [1] (setting [5]), -3.1%; in experiment [1] (setting [6]) it was 2.77%; in experiment [2] it was 45.2% (inactive).
Consider `Cc1ccc(C(=O)c2c(NC(=O)c3ccncc3)sc3c2CCCC3)cc1`, for which the cAMP induction was 4.56% in experiment [1] (setting [3]); -17.1% in experiment [1] (setting [4]); 0.45% in experiment [1] (setting [5]); 3.43% in experiment [1] (setting [6]); 54.2% (active) in experiment [2].
